Experimental data published in PubChem BioAssay AID463173 (ICCB-Longwood Screening Facility, Harvard Medical School, 2010).
In all, about 52,000 compounds went through this assay and about 1,700 (3.3%) were called active. Cut-off read from the data, not from the text of the source: active = survival mostly below about 52% (no sharp cut-off); inactive = mostly above about 56%. The full list was thinned out, with actives kept by preference.

Tested on: Wild type
Test: growth inhibition of S. aureus wild type versus tarO mutant, primary screen, teichoic acid synthesis inhibitors, RN4220, OD600 (AID 463173)
Conditions: S. aureus RN4220 wild type/DeltatarO growth, OD600, 18 h, hits give low values, screened at 18.75 µg/mL (by protocol)

| SMILES | survival |
| --- | --- |
| COc1ccc(NC(=O)C2CCCN(S(=O)(=O)c3ccc(F)cc3)C2)cc1 (centres undefined) | 85% (inactive) |
| COC(=O)c1cc2oc(C)cc2n1Cc1ccc(Cl)cc1 | 72% (inactive) |
| CCc1ccc(-c2cc(C)no2)cc1S(=O)(=O)Nc1ccc(Cl)cn1 | -1% (active) |
| Cc1ccc(NC(=O)N(Cc2c[nH]c3ccccc23)C2CCCCCC2)cc1C | 54% (inactive) |
| O=C(Nc1cccs1)Nc1cc(C(F)(F)F)ccc1Cl | 26% (inactive) |
| Cc1cc(C)cc(NC(=O)NCC2CCN(Cc3cc(C)ccc3C)CC2)c1 | 83% (inactive) |
| CCc1ccc(NC(=O)C2CCCN(S(=O)(=O)c3ccc(F)cc3)C2)cc1 (centres undefined) | 75% (inactive) |
| COCCCNC(=O)CCCCn1c(=O)c2ccccc2n(CC(=O)Nc2ccc(C)cc2C)c1=O | 82% (inactive) |
| COc1ccc2c(c1)c1c(c(=O)n(Cc3ccccc3)c(=O)n1Cc1ccccc1)n2C | -3% (active) |
| CCC(C)(C)C(=O)Nc1nnc(COC)s1 | 122% (inactive) |
| Cc1ccc(Cl)cc1NC(=O)c1cc(-c2ccc3c(c2)OCCO3)on1 | 67% (inactive) |
| COc1cccc(C(=O)Nc2cccc(C(=O)OCc3cc(=O)n4c(C)csc4n3)c2)c1 | 133% (inactive) |
| Cc1cc(C)cc(NC(=O)c2cc(C)nc3c2c(C)nn3-c2ccccc2)c1 | -6% (active) |
| CC(C)CCOc1ccccc1Cn1c(=O)sc2ccccc21 | -1% (active) |
| CCOc1cccc2cc(-c3nc4sc5c(c4c(=O)[nH]3)CCC(C)C5)c(=O)oc12 (centres undefined) | 119% (inactive) |
| CCC(C(=O)Nc1ccc(C(C)=O)cc1)n1cnc2nc3c(cc2c1=O)CCCC3 (centres undefined) | 63% (inactive) |
| CC1CCN(S(=O)(=O)c2ccc3c(c2)N(C)C(=O)CC(=O)N3C)CC1 | 74% (inactive) |
| CN1CCN(c2ncc3c(n2)CCN(Cc2ccccc2Cl)C3)CC1 | 71% (inactive) |
| Cc1ccc(C(=O)N2CCN(c3ccccc3)CC2)cc1NC(=O)c1nsc2ccccc12 | 73% (inactive) |
| COc1cccc(-n2c(SCC(=O)Nc3cc(C)ccc3C)nc3c(oc4ccccc43)c2=O)c1 | 96% (inactive) |
| Cc1ccccc1CSc1nc(-c2cccc(F)c2)nc2c1Cc1c(CO)cnc(C)c1O2 | 85% (inactive) |
| Cc1ccc(Cl)cc1NC(=O)Nc1cccc(OCc2cc(=O)n3ccccc3n2)c1 | 64% (inactive) |
| CC(C(=O)Nc1ccc(F)c(Cl)c1)N1Cc2ccccc2C1=O (centres undefined) | 0% (active) |

| SMILES | survival |
| --- | --- |
| Oc1ccc(NCc2ccc(OCc3ccccc3Cl)cc2)cc1 | -4% (active) |
| COc1cc(NC(=O)Cc2c(C(=O)O)c(C)cn2C)cc(OC)c1 | 99% (inactive) |
| Cc1ccc(-c2noc(CN(C(=O)c3ccc(C(C)(C)C)cc3)C(C)C)n2)cc1 | -1% (active) |
| CCCOCc1cc(CN2CCN(c3ccccc3OC)CC2)c(O)c2ncccc12 | 99% (inactive) |
| COc1cc(C)c(Cl)cc1S(=O)(=O)NCCc1c(C)[nH]c2ccccc12 | 73% (inactive) |
| O=C(c1ccccc1)C(C(=O)N1CCCCC1)n1ccccc1=O (centres undefined) | 113% (inactive) |
| Clc1ccc(-c2nc3ccccn3c2Nc2ccc3c(c2)OCCO3)s1 | 79% (inactive) |
| COc1ccccc1C1Nc2ccccc2-n2c(-c3ccccc3)c3c(=O)n(C)c(=O)n(C)c3c21 (centres undefined) | 65% (inactive) |
| COc1ccc(CNC(=O)c2cccn2-c2nnc(N3CCCC3)s2)c(OC)c1 | 81% (inactive) |
| CCCCn1c(NCc2ccc(N(C)C)cc2)nc2ccccc21 | 70% (inactive) |
| Cc1cccc(N2CCN(C(=O)c3cnc4c(C)cccn4c3=O)CC2C)c1 (centres undefined) | 0% (active) |
| CCCN(CCC)CCNC(=O)c1cc2c(-c3ccc(Cl)cc3)nn(C)c2s1 | 81% (inactive) |
| CCNC(=O)C1CCN(Cc2cc3ccccc3n2Cc2ccc(C)cc2)CC1 | 85% (inactive) |
| Cc1cc(Nc2cccc(C(F)(F)F)c2)nc2ccc(NC(=O)Cc3ccc(Cl)cc3)cc12 | 78% (inactive) |
| CC(NC(=O)c1ccc(CSc2nc3ccncc3n2Cc2ccc(F)cc2)cc1)c1ccccc1 (centres undefined) | 92% (inactive) |
| Cc1ccc(CSc2nc3ccncc3n2Cc2nc(-c3ccccc3C)oc2C)cc1 | 0% (active) |
| Fc1ccc(Nc2ncnc3c2nc2n3CCCCC2)c(F)c1 | 14% (active) |
| CCN1CCN(CCCNC(=O)c2cc3c(s2)-c2c(C)cccc2OC3)CC1 | 87% (inactive) |
| COc1ccccc1-c1nc(SCC(=O)c2ccc(Cl)cc2)n[nH]1 | 131% (inactive) |
| CCOc1ccc(C2C(=O)N(C3CCCCCC3)CC(=O)N2Cc2ccccc2)cc1OC (centres undefined) | 75% (inactive) |
| CCCCN(CC)C(=O)CSc1nc2n[nH]c(C)c2c(=N)n1-c1cccc(OC)c1 | 120% (inactive) |
| Cc1ccc(C(=O)CC2(O)C(=O)N(Cc3ccccc3)c3ccccc32)c(C)c1 (centres undefined) | 20% (inactive) |
| Cc1ccc2ncc(C(=O)NCc3ccccc3Cl)c(=O)n2c1 | 93% (inactive) |

| SMILES | survival |
| --- | --- |
| Nc1ccc(N2CCOCC2)c(N)c1 | 113% (inactive) |
| O=C(NC1CCCCC1)c1ccc(CSc2nc3cccnc3n2Cc2ccc(F)cc2)cc1 | 19% (inactive) |
| Cc1oc(-c2cccc(Cl)c2)nc1CS(=O)(=O)CC(=O)NCc1ccccc1Cl | 75% (inactive) |
| O=C(NCc1ccncc1)C1CCN(C(=O)c2cccc(Cl)c2)CC1 | 111% (inactive) |
| COc1ccc(C)cc1NC(=O)CN1C(=O)CSc2ccc(S(=O)(=O)N3CCCC3)cc21 | 93% (inactive) |
| CCOc1ccc(-n2c(SCC(=O)N3CCCCC3)nc3c([nH]c4ccccc43)c2=O)cc1 | 94% (inactive) |
| Cc1cccc(N2CCN(C(=O)c3cc(S(=O)(=O)N4CCC(C)CC4)cn3C)CC2)c1C | 49% (inactive) |
| CCC(Sc1ncnc2sc3c(c12)CCCC3)C(=O)OCC(C)C (centres undefined) | -3% (active) |
| CCn1c(C(=O)Nc2ccccc2C(=O)OC)cc2sc(Cl)cc21 | 43% (inactive) |
| CC1CCN(C(=O)CSc2nc(-c3ccc(F)cc3)cc(C(F)(F)F)n2)CC1 | 11% (active) |
| Cc1ccccc1C(=O)Nc1cccc(OCc2cc(=O)n3cccc(C)c3n2)c1 | 90% (inactive) |
| O=C(Nc1ccc(NC(=O)C2CC23CCC3)cc1)C1CC12CCC2 (centres undefined) | 118% (inactive) |
| CCN(C(=O)C1CCC(CNS(=O)(=O)c2cccc3nsnc23)CC1)c1ccccc1 (centres undefined) | 76% (inactive) |
| Cc1ccccc1C(=O)Nc1sc2c(c1C(=O)N1CCCCC1)CCC(C(C)(C)C)C2 (centres undefined) | 1% (active) |
| COc1cc(OC)c(NC(=O)c2c(C)oc3nc(C)nc(N4CCOCC4)c23)cc1Cl | 81% (inactive) |
| COc1cccc(CNc2ncnc3c2nnn3C)c1 | 79% (inactive) |
| COc1ccc(Cl)cc1NC(=O)c1cc2c(s1)-c1ccccc1OC2 | 80% (inactive) |
| CC1=CC(C)(C)N(C(=O)Cc2ccccc2)c2ccccc21 | 126% (inactive) |
| Cc1ccc(Nc2c(-c3ccc(C)o3)nc3cccc(C)n23)cc1 | 21% (active) |
| O=C(CCS(=O)(=O)c1cc2c(cc1Cl)NC(=O)CO2)NCCc1ccc(Cl)cc1 | 116% (inactive) |
| COc1ccccc1CNC(=O)c1cccn1-c1nnc(N2CCCC2)s1 | 81% (inactive) |
| COc1ccc(C(=O)/C=C/c2cn(CC(O)CN3CCc4ccccc43)c3ccccc23)cc1 (centres undefined) | 63% (inactive) |
| COc1ccccc1NC(=O)c1cc2c(C)nn(-c3ccccc3)c2s1 | 1% (active) |

| SMILES | survival |
| --- | --- |
| COc1ccc(-c2nc(C)c(CCNS(=O)(=O)c3cc(Cl)ccc3Cl)s2)cc1 | 87% (inactive) |
| CCCCn1cc(S(=O)(=O)c2ccc(Cl)cc2)c(=O)c2cc(F)c(N3CCCCC3)cc21 | 105% (inactive) |
| CCCCS(=O)(=O)c1oc(-c2cccs2)nc1S(=O)(=O)c1ccc(F)cc1 | 82% (inactive) |
| CCCCCCSc1nc(N)c2c3c(sc2n1)CCCC3C (centres undefined) | -2% (active) |
| COc1ccc(OC)c(NC(=O)c2nc(S(=O)(=O)Cc3ccc(F)cc3)ncc2Cl)c1 | -3% (active) |
| CCCn1c(=O)n(-c2ccccc2)c(=O)c2sc3ccccc3c21 | 93% (inactive) |
| CCCCNC(=O)C1CCN(S(=O)(=O)CCC)CC1 | 83% (inactive) |
| COc1ccc(-c2oc3ncn4nc(COc5cccc(C)c5C)nc4c3c2-c2ccc(OC)cc2)cc1 | 77% (inactive) |
| CCOc1ccc(Nc2ncnc3c2cnn3-c2ccc(F)cc2)cc1 | 60% (inactive) |
| CC(C)Nc1nc(NC(C)C)nc(N(C)C)n1 | 115% (inactive) |
| CS(=O)(=O)c1cccc(S(=O)(=O)c2cccc(S(C)(=O)=O)c2)c1 | 86% (inactive) |
| CCC(C)Sc1oc(-c2ccco2)nc1S(=O)(=O)c1ccc(Cl)cc1 (centres undefined) | 25% (inactive) |
| Cc1ccccc1Cn1nnc2c(=O)[nH]c(C3CCN(C(=O)c4ccc(F)cc4)CC3)nc21 | 74% (inactive) |
| COCCNC(=S)N1CCC(c2nc(-c3ccc(N(C)C)cc3)no2)CC1 | 107% (inactive) |
| Cc1nn2c(-c3cccc(NC(=O)c4ccc(Cl)cc4)c3)nnc2c2ccccc12 | 113% (inactive) |
| CCCN1C(=O)C(O)(CC(=O)c2ccc(C(C)C)cc2)c2ccccc21 (centres undefined) | 129% (inactive) |
| Cc1ccc2c(c1)sc1nc(=O)n(-c3ccc(Cl)c(Cl)c3)c(=O)n12 | -4% (active) |
| Cc1ccc(CCNC(=O)c2c(C)nn(-c3ccc(F)cc3)c2-n2cccc2)cc1 | 60% (inactive) |
| COc1ccc(-c2nc3sc(CCNC(=O)C(=O)Nc4cc(C)cc(C)c4)c(C)n3n2)cc1 | 89% (inactive) |
| Oc1ccccc1-c1nc2cnccn2c1Nc1ccc(Cl)cc1 | -16% (active) |
